Screening data (PubChem BioAssay)
Rows were chosen to be rich in hits. Some 2.9% of all compounds tested hit in one or more screens of this group.
Granule exo inh: LAMP-1 surface exposure blockers, TALL-104 cells – cell-based, flow cytometry, MLPCN library, primary screen; TALL-104 LAMP-1 surface exposure; cells stimulated with thapsigargin and PMA; inhibition, % at 10 µM; 0.66% of 360,000 active; AID 651702, 2012;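 active = inhibition above about 55%, limit read from the data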
B2AR ag: beta2AR agonists driving receptor internalization, primary screen, cell-based, FAP fluorogen, flow cytometry | Beta-2 adrenergic receptor (Homo sapiens), P07550 | Am2.2-beta2AR cells | response, % (no concentration beside the values) | 0.43% of 340,000 active | AID 504454, 2011;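 active = response above a set limit, near 3 SD of response in nonfluorescent compounds, cut at about 42% in these data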
GRK2 inh: compounds blocking aptamer binding on GRK2 – biochemical, human GRK2, bead flow cytometry, HTS, primary screen; Beta-adrenergic receptor kinase 1 (Homo sapiens), P25098; FAM-aptamer displacement from GRK2; inhibition of aptamer binding, % at 10 µM; 0.59% of 330,000 active;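 active = inhibition of aptamer binding above 40%, roughly 3 SD of noise, on plates passing a quality check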;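 note: median bead fluorescence of bound FAM aptamer so fluorescent compounds give negative values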
Target sequence (P25098 whole entry, looked up): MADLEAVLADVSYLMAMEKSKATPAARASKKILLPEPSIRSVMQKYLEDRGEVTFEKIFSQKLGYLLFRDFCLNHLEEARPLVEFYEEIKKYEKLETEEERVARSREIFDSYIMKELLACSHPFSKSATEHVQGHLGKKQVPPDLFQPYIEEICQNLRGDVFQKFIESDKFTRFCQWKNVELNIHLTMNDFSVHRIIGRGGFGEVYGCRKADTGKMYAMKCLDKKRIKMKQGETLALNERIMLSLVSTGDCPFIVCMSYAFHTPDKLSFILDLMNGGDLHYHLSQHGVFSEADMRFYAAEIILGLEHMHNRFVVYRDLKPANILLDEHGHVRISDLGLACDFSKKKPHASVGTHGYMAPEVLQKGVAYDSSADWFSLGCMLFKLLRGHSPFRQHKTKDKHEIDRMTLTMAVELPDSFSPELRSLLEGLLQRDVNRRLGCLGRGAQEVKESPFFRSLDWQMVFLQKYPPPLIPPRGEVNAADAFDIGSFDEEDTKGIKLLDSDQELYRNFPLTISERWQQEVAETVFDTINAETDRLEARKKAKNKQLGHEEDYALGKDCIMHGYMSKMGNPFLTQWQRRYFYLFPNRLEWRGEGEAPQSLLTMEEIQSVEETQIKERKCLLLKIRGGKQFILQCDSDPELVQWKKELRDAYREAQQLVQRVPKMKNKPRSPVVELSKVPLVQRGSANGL
PP1 counter: PP1-alpha phosphatase inhibitors, primary screen, counter-screen for PP5 inhibitor project, biochemical, fluorescence, OMFP substrate, single point | Serine/threonine-protein phosphatase PP1-alpha catalytic subunit (Homo sapiens), P62136 | purified PP1alpha | inhibition, % at 6.7 µM | 0.9% of 320,000 active;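 active = inhibition above the mean inhibition of all tested compounds plus 3 SD, computed separately for each screening campaign, cut at about 15% in these data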
NadD block: inhibitors of S. aureus NadD, primary screen, biochemical, colorimetric, uHTS. Nicotinate-nucleotide adenylyltransferase NadD (Staphylococcus aureus N315). purified NadD enzyme, colorimetric absorbance read-out. inhibition, % at 20 µM. 0.78% of 360,000 active. AID 602399, 2012; in the data active = inhibition above about 26%
Beta2AR ag CP1: beta2AR agonists via receptor internalization, confirmation, cell-based, FAP fluorogen, flow cytometry, single point, cherry pick 1; shares compounds with B2AR ag; Am2.2-beta2AR cells, FAP surface receptor; stronger effect = lower value; percent response (surface receptor), % at 10 µM; 25% of 1,100 active; AID 540358, 2011;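 active = surface receptor percent response at or below 58%, roughly 3 SD from nonfluorescent compounds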
B2AR FAP counter: counter-screen for beta-2AR agonists: fluorescence in Am2.2 cells; shares compounds with B2AR ag; FAP fluorogen flow cytometry, fluorescence counterscreen; stronger effect = lower value; calls only at 10 µM; 1,100 tested, under 10 active; AID 588765;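 active = percent response below a set limit in fluorescence channel 1 and below 50% in channel 8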
Starred values were filed as active, the others as inactive; i = inactive; x = no result given; + = active, no number.

SMILES	Granule exo inh	B2AR ag	GRK2 inh	PP1 counter	NadD block	Beta2AR ag CP1	B2AR FAP counter
Cc1ccc(C(=O)c2coc3c2C(=O)C(=O)c2ccccc2-3)cc1	11.0	14.1	0.0	5.7	-1.9	x	x
C=CCc1ccc(OCCOc2ccc(/C=N/n3cnnc3)cc2OCC)c(OC)c1	5.5	57.0*	0.0	0.1	-0.7	33.5*	i
O=C(CN(c1ccccc1F)S(=O)(=O)c1ccccc1)NC1CCCCCC1	-1.8	53.4*	1.0	2.1	-2.4	106.8	i
CCOC(=O)c1ccc(NC(=S)NNC(C)(C)C)cc1	11.7	-4.1	0.0	-2.2	-2.5	95.2	i
COc1ccc(CN2CCC(Oc3ccc(C(=O)N4CCCC4)cc3)CC2)c(F)c1	-3.7	26.2	3.0	-1.6	-6.3	107.3	i
CCc1ccc(CN2CCC(Oc3ccc(C(=O)N4CCCCC4)cc3)CC2)cc1	10.0	67.4*	2.0	x	1.6	40.0*	i
O=C(c1ccc([N+](=O)[O-])s1)N1CCN(c2ccc(C(F)(F)F)cn2)CC1	17.8	83.8*	3.0	1.3	-8.7	108.9	i
Cc1ccccc1-c1nc2c3ccccc3nc(=S)n2[nH]1	2.4	7.4	0.0	0.2	4.0	118.8	i
COc1ccc(NC(=O)c2cc(-c3ccccc3)on2)cc1OC	-0.2	5.0	10.0	3.8	-1.2	x	x
COc1cccc(/C=N/NC(=O)CC2C(=O)NN=C2C)c1OC (centres undefined)	4.6	1.9	1.0	-3.9	0.1	x	x
O=C(Nc1ccc(Oc2ncnc3cc(Cl)ccc23)nc1)c1ccc(F)cc1	x	x	0.0	-4.9	x	x	x
O=C(NC(Cc1ccccc1)C(=O)O)c1cccnc1Cl (centres undefined)	1.1	3.7	4.0	-5.0	-6.6	x	x
CCN(c1ccc2c(c1)OCO2)S(=O)(=O)c1cc(Br)cc2c1N(C(C)=O)CC2	-0.6	79.8*	0.0	1.2	-0.8	47.2*	i
C/C(=N/NS(=O)(=O)c1ccc(Br)cc1)c1cccc(NC(=O)C2CC2)c1	1.8	x	x	x	9.9	x	x
N=c1n(CC(=O)c2ccc([N+](=O)[O-])cc2)c2ccccc2n1Cc1ccc(Cl)cc1	3.5	91.1*	0.0	1.4	4.8	36.8*	i
O=C1NC(Cc2ccc(O)cc2)c2nc3ccc(Br)cc3c(=O)n2-c2ncccc21 (centres undefined)	-1.1	x	x	x	7.0	x	x
Cc1cc(C)cc(NC(=O)COC(=O)Cn2cnc3c2c(=O)n(C)c(=O)n3C)c1	1.5	-0.4	0.0	-7.0	-0.2	x	x
Cc1ccc(S(=O)(=O)NC(C)(C)CN2CCC(Cc3ccccc3)CC2)cc1	23.1	50.0*	0.0	0.0	-3.0	106.9	i
CCN(C(=O)COC(=O)c1ccc2c(=O)n3c(nc2c1)CCC3)C1CCS(=O)(=O)C1 (centres undefined)	-4.7	-0.2	0.0	2.7	-3.9	x	x
COc1ccc(Cl)cc1NC(=O)c1nnn(CC(=O)Nc2ccc(OC)c(OC)c2)c1N	3.5	20.9	0.0	-1.1	-2.7	x	x
O=C(c1ccc(OC2CCN(Cc3ccc(F)cc3)CC2)cc1)N1CCCC1	-0.8	43.1*	3.0	-2.7	-4.3	45.7*	i
Cc1ccc2c(c1)C(=O)N(CCCCO)C2=O	-7.4	83.9*	3.0	-0.3	-0.3	100.4	i
Cc1cc(C)cc(N2C(=O)CC(Sc3nnnn3-c3ccccc3)C2=O)c1 (centres undefined)	16.6	50.5*	0.0	0.0	-1.0	113.8	i
COc1cc2nc(N3CCN(C(=O)C4COc5ccccc5O4)CC3)nc(N)c2cc1OC (centres undefined)	1.1	7.0	0.0	1.6	2.7	99.8	i
COc1ccccc1/C=C/c1onc(C)c1S(=O)(=O)N1CCC(C(=O)NC(C)C)CC1	1.2	44.0*	0.0	-1.3	-2.6	97.2	i
SMILES	Granule exo inh	B2AR ag	GRK2 inh	PP1 counter	NadD block	Beta2AR ag CP1	B2AR FAP counter
COc1ccc(C2/C=C\CN(Cc3ccc(N(C)C)cc3)CC(=O)N2Cc2ccc(F)cc2)cc1 (centres undefined)	-3.6	97.4*	2.0	0.3	-0.7	27.1*	i
COc1ccccc1N1CCN(Cc2cc(=O)n3ccsc3n2)CC1	-1.7	-2.9	2.0	-2.3	-1.9	x	x
CCOc1ccccc1N(CC(=O)Nc1cc(OC)ccc1OC)S(=O)(=O)c1ccccc1	-1.2	15.6	1.0	x	-11.7	x	x
O=C(NCCCN1CCN(CCCNC(=O)c2ccccc2F)CC1)c1ccccc1F	2.1	0.2	0.0	-1.4	3.5	113.3	i
CCOC(=O)c1nnn(CC(=O)Nc2cccc(Cl)c2C)c1C(=O)OCC	-1.9	70.2*	2.0	-3.8	-3.0	100.6	i
CN(C)c1ccc(C(=O)OCC(=O)Nc2ccc(S(N)(=O)=O)cc2)cc1	-8.1	47.5*	3.0	6.8	3.6	83.4	i
N=c1n(CC(=O)c2ccc([N+](=O)[O-])cc2)c2ccccc2n1Cc1ccccc1	76.5*	98.0*	1.0	-1.2	15.5	39.9*	i
CCOC(=O)C1CCN(C(=O)c2ccc3nc(-c4ccc(OC)cc4)c(-c4ccc(OC)cc4)nc3c2)CC1	27.3	12.4	7.0	2.5	-5.8	x	x
Cc1nc([N+](=O)[O-])c(Br)n1Cc1ccc(Cl)c(Cl)c1	-3.1	57.6*	x	x	-2.4	95.6	i
COc1ccccc1CNS(=O)(=O)c1ccc2c(c1)oc(=O)n2C	0.5	-6.0	5.0	0.7	-0.9	x	x
O=C(O)c1cc(O)ccc1NC(=O)c1cccc2ccccc12	5.5	69.1*	1.0	-0.6	-7.2	111.8	i
CC(C)c1ccc(NC(=O)C(c2ccc3c(c2)OCO3)N2CCC3(CC2)OCCO3)cc1 (centres undefined)	0.1	8.0	1.0	-1.5	4.6	127.4	i
COc1ccccc1NC(=O)CCS(=O)(=O)c1cc2c(cc1Cl)NC(=O)CO2	-12.6	-18.0	0.0	0.6	9.3	x	x
O=C(NCCCN1CCN(CCCNC(=O)c2ccc3c(c2)OCO3)CC1)c1ccc2c(c1)OCO2	2.4	-1.4	0.0	-3.2	-6.6	103.0	i
O=[N+]([O-])c1cc(S(=O)(=O)C(F)(F)F)ccc1Sc1nc2ccccc2s1	18.3	45.4*	1.0	-0.2	3.0	73.2	i
CCOC(=O)c1c(-c2ccccc2)oc2ccc(O)c(CN3CCCC3)c12	4.7	95.1*	0.0	-0.6	-4.9	106.3	i
O=C1c2ccccc2C(=O)c2c(Nc3ccc(CCO)cc3)ccc(O)c21	-23.8	17.8	3.0	5.4	-5.2	x	x
